# Screening results as filed in PubChem BioAssay.
# This excerpt belongs to a sample that is enriched for hits.
# HT1080 IDH1KD tx: qHTS for induction of synthetic lethality in tumor cells producing 2HG: qHTS for the HT-1080-IDH1KD cell line; HT-1080 IDH1 knockdown viability, ATP luminescence, 48 h; Potency, µM (titrated, usually from 46.1 µM), inactives show top-dose activity, negative = toxicity, hits mostly cytotoxic; 360,000 compounds, 2% hits;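 note: potency is the fitted concentration of half-maximal effect; 0% = DMSO wells and -100% = cell-free medium wells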
#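 HT-1080-IDH1KD cells (IDH1 knocked down), 750/well in RPMI with 5% FBS, treated with compound 48 h at 37 degrees C. Viability by CellTiter-Glo luminescence, normalised to DMSO and no-cell wells; concentration-response curves classed.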
# HT1080NT lethal: qHTS for induction of synthetic lethality in tumor cells producing 2HG: qHTS for the HT-1080-NT fibrosarcoma cell line; AID 686970, 2013; HT-1080-NT fibrosarcoma viability, CellTiter-Glo ATP luminescence, 48 h; 360,000 compounds, 1.6% hits; Potency, µM (series often up to 46.1 µM), without a hit: top-dose activity, negative = less viability, usual class: cytotoxic;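 note: NT is the 2HG producing partner of a matched IDH1 knockdown line; potency is the fitted concentration of half-maximal effect; 0% = DMSO-treated cells and -100% = media-only wells without cells; nearly all actives have a fitted effect of over 55% in size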
#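 A 48-hour cytotoxicity screen used HT-1080-NT cells plated 2 hours before compound delivery. ATP-based CellTiter-Glo luminescence measured viability, normalized to DMSO and no-cell controls.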
# IL-1B inflam inh: qHTS for Inhibitors of Inflammasome Signaling: IL-1-beta AlphaLISA Primary Screen; THP-1 LPS/ATP IL-1B secretion, AlphaLISA, 16 h; stronger effect = lower value; activity change, % at 57.5 µM; 360,000 compounds, 4.7% hits; AID 743279, 2014; in the data active = activity change below about -50%; inconclusive = mostly about -30% to -49%
#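 THP-1 cells pretreated 1 hr with compounds (up to 57.5 uM final), then stimulated with LPS (250 ng/mL final) plus ATP (1.25 mM final); secreted IL-1B measured by AlphaLISA after 16 hr, decreased signal indicating inhibition.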
# TDP1 cell noCPT: qHTS for Inhibitors of human tyrosyl-DNA phosphodiesterase 1 (TDP1): qHTS in cells in absence of CPT. DT40 Tdp1-/- hTDP1 cells, no CPT, ATP luminescence, 48 h. Potency, µM (titrated, usually from 46.2 µM), for the others: at the top dose activity change, negative = growth inhibition, actives largely listed as inhibitors. 420,000 compounds, 15% hits. AID 686978, 2013; note: potency is the fitted concentration of half-maximal effect; nearly all actives have a fitted effect of over 55% in size
#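 Chicken DT40 Tdp1-/- cells complemented with human TDP1, screened without camptothecin (DMSO vehicle only), 400 cells/well. Compounds pin-transferred, cells incubated at 37 °C for at least 48 hr. Growth read as ATP-dependent luminescence (CellTiter-Glo, 30 min at RT).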
# 12-LOX inh: Primary qHTS assay for inhibitors of human arachidonate 12S-lipoxygenase (ALOX12): Round 2. Polyunsaturated fatty acid lipoxygenase ALOX12 (Homo sapiens), P18054. purified 12hLO, xylenol orange hydroperoxide absorbance. Potency, µM (highest dose often 108 µM), without a hit: at the highest dose activity change, negative = inhibition, actives largely listed as inhibitors. 580,000 compounds, 1.1% hits. AID 1671190, 2021; note: potency is the fitted concentration of half-maximal effect
# Target sequence (P18054 whole entry, looked up): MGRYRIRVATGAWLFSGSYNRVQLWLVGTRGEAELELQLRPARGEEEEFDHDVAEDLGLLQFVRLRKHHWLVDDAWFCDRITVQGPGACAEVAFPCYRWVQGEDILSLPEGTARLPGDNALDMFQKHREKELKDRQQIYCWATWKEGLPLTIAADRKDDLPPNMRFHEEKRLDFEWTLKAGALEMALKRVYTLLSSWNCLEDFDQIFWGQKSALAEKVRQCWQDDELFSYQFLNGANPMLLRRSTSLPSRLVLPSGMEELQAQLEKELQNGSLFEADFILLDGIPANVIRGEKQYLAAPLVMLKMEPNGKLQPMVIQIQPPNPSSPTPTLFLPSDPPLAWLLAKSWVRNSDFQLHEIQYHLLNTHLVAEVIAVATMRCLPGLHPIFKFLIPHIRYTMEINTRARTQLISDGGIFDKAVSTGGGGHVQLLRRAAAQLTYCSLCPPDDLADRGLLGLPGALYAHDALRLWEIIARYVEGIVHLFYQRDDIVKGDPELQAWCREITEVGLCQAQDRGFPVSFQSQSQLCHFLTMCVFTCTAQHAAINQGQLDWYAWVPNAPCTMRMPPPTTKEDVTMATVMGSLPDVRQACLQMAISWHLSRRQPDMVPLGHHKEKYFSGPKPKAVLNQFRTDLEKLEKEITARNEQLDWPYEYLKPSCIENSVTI
#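 Hydroperoxide product was detected by ferrous iron/xylenol orange as the 573 to 405 nm absorbance ratio. Arachidonic acid at 40 uM (final) was turned over for 30 min at room temperature by 150 nM human 12hLO, pH 7.0 Hepes buffer, after 15 min compound preincubation.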
# DT40 TDP1 CPT: qHTS for Inhibitors of human tyrosyl-DNA phosphodiesterase 1 (TDP1): qHTS in cells in presence of CPT; chicken DT40 Tdp1-/-;hTDP1 cells + 20 nM CPT, ATP luminescence, 48 h; Potency, µM (series often up to 46.2 µM), inactives show at the top dose activity change, negative = growth inhibition, actives largely listed as inhibitors; 420,000 compounds, 12% hits; note: potency is the fitted concentration of half-maximal effect; nearly all actives have a fitted effect of over 55% in size
#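 Chicken DT40 Tdp1-/- cells complemented with human TDP1, 400 cells/well, exposed to compounds plus 20 nM camptothecin for at least 48 h at 37 C; viability read as ATP content by CellTiter-Glo luminescence.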
# The depositor's hits bear a star; ? = inconclusive; · = no result given; ! = a repeat was not active. Unless noted, calls come from the whole dose curve; as a rule, active = well fitted curve in the direction sought with a large enough effect; inconclusive = small, poorly fitted or top-dose-only effect, or another doubt; inactive = no such curve, though single readings can be large; an effect the other way counts as inactive or inconclusive. Unless noted, % is set by controls: 0 for no effect and ±100 for the full control effect.
SMILES,HT1080 IDH1KD tx,HT1080NT lethal,IL-1B inflam inh,TDP1 cell noCPT,12-LOX inh,DT40 TDP1 CPT
COc1ccc(C(=O)C[n+]2ccc(N(C)C)cc2)cc1,?,-9.0%,22.2,16.4µM*,221.5%,?
Cn1c(=O)[nH]c(=O)c2c1nc(N1CCN(Cc3ccccc3F)CC1)n2CCc1ccccc1,·,·,·,·,-59.8%,·
Cc1ccc(CNc2oc(-c3cccc4ccccc34)nc2C#N)cc1,·,·,·,·,-5.0%,·
c1ccc(C(CNCc2ccncc2)N2CCCC2)cc1 (stereo not drawn),·,·,·,·,32.2%,·
COc1ccc(CN2CCCC(CO)(Cc3ccc(F)cc3F)C2)cc1 (stereo not drawn),?,?,-83.5*,?,8.4%,?
COc1ccc(Cl)cc1NC(=O)c1c(NCc2cccs2)sc2c1CCC(C)C2 (stereo not drawn),·,·,·,13µM*,2.9%,?
O=C(Nc1cccc(Nc2ccccc2)c1)c1cnn2c1NC(=C1CC1)C=C2C(F)F,·,·,·,14.1µM*,·,4.47µM*
CNC(=O)NC(=O)CN(Cc1ccc(C#N)cc1)Cc1cccc(F)c1,·,·,·,·,6.1%,·
O=C1C(Nc2ccccc2)=C/C(=N/S(=O)(=O)c2cccs2)c2ccccc21,?,?,-98.7*,4.61µM*,·,2.91µM*
O=C(NC1CCCCC1)C(c1cccnc1)N(C(=O)CCl)c1cccc(Cl)c1 (stereo not drawn),1.84µM*,5.17µM*,-92.8*,2.06µM*,?,2.06µM*
C=CCCC(CN1CCCC1)Oc1ccc(C(=O)NCC)cn1 (stereo not drawn),·,·,·,·,11.2%,·
Cc1c(C(=O)c2ccccc2)c2ccccn2c1CCc1ccccn1,-0.7%,-13.5%,-74.5*,-21.3%,-12.7%,?
COc1ccc(NC(=O)Cn2c(SCc3ccc(F)cc3)nc3cccnc32)c(OC)c1,·,·,·,20.6µM*,-19.0%,?
CN(CCOc1ccccc1)C(=O)c1cc(S(=O)(=O)N2CCOCC2)c(Cl)cc1Cl,-14.5%,-10.9%,-8.4,?,-8.7%,18.4µM*
COc1cc(-c2cc(C(=O)Nc3nc4ccccc4s3)c3ccccc3n2)cc(OC)c1OC,-14.8%,-12.2%,-12.5,6.51µM*,-13.2%,7.31µM*
COc1cccc(CN2CCC2(C)C(=O)Nc2cccc3cccnc23)c1F (stereo not drawn),13µM*,23.1µM*,21.4,18.4µM*,20.0%,?
O=C(Cn1c(SCc2ccccc2F)nc2cccnc21)Nc1ccc(F)c(Cl)c1,·,·,·,?,-8.9%,?
CCn1c(C(O)c2ccccc2)nc2ccccc21 (stereo not drawn),-8.3%,-15.2%,-7.4,-8.7%,21.4%,-7.3%
CC/C(=N\NC(=O)c1ccc(C(C)(C)C)cc1)c1ccc(C)cc1,·,·,·,·,22.9%,·
CS(=O)(=O)N(CC(=O)N1CCN(c2cccc(Cl)c2)CC1)c1cccc(F)c1,-0.6%,-6.4%,-18.1,16.4µM*,-11.7%,?
Oc1cnc2ccccc2c1CN1CCOCC1,-5.9%,-0.7%,46.1,-26.8%,-23.5%,?
Cc1nc(-c2cccs2)c(CC(=O)N2CCc3ccccc3C2)s1,·,·,·,·,8.91µM*,·
COc1ccc(S(=O)(=O)N2CCCCC2)cc1NC(=O)c1ccc(CS(C)(=O)=O)cc1,-10.0%,-5.5%,-21.8,18.4µM*,125.2%,-5.9%
CCN(CC)c1nc2cc(OC)ccc2cc1C#N,-5.2%,4.0%,0.8,16.4µM*,?,20.6µM*
Cc1nn(-c2ccccc2)c(Oc2ccc(F)cc2F)c1CCC(=O)N1CCSCC1,·,·,·,·,2.3%,·
SMILES,HT1080 IDH1KD tx,HT1080NT lethal,IL-1B inflam inh,TDP1 cell noCPT,12-LOX inh,DT40 TDP1 CPT
Cc1ccc2c3cc(-c4ccccc4)cn3ccn12,·,·,·,·,0.794µM*,·
O=C(NC1CCCCC1)c1cc(-c2ccccc2)nc2ccccc12,·,·,·,·,-23.8%,·
CC(C)(C)c1ccc(OCCC(=O)Nc2cccc(S(=O)(=O)N3CCCC3)c2)cc1,-9.1%,-8.9%,1.9,?,-15.6%,?
CC/C(C)=N/NC(=O)c1[nH]c2ccc(C)cc2c1-c1ccccc1,?,?,38.8,?,6.6%,-11.1%
CCN(C(=O)CN1C(=O)S/C(=C\c2cccc(Cl)c2)C1=O)C1CCS(=O)(=O)C1 (stereo not drawn),8.7%,4.6%,0.0,2.5%,0.0%,-13.5%
Cc1ccc(C2Cn3nnc(-c4noc(CNC(=O)c5ccccc5)n4)c3CO2)cc1 (stereo not drawn),·,·,·,·,50.5%,·
O=C(c1ccc(Br)o1)N1CC2CC(C1)[C@H]1CCCC(=O)N1C2 (stereo partly drawn),·,·,·,·,29.5%,·
Cc1ccc(NC(=O)CN(C)C(C)C(=O)Nc2ccc(S(=O)(=O)N3CCCC3)cc2)cc1 (stereo not drawn),0.1%,10.4%,-15.8,23.1µM*,-26.7%,18.4µM*
O=C(NCc1ccc(Cl)cc1)c1ccc(-c2ccccc2C(F)(F)F)o1,-4.3%,14.1%,-15.4,23.1µM*,-7.6%,20.6µM*
CCc1ccc(C(=O)CSc2nc3ccccc3c(=O)[nH]2)cc1,1.2%,0.9%,51.2,1.64µM*,-8.9%,1.46µM*
CC(=O)N1CCN(C(=O)c2cc(-c3cccs3)nc3ccccc23)CC1,·,·,·,·,2.1%,·
CCOc1cc(-c2cc(-c3ccc(C)o3)nc(N)c2C#N)ccc1O,?,?,-17.3,16.4µM*,?,16.4µM*
O=C(CSc1nnc(-c2cccs2)n1CC1CCCO1)N1CCCC1 (stereo not drawn),11.1%,21.9%,6.7,-14.3%,-1.4%,28.1%
Cc1ccccc1CN1CCN(C(=O)c2cc(-c3ccncc3)nc3ccccc23)CC1,2.0%,-17.5%,0.0,11.6µM*,-9.6%,20.6µM*
COc1cc2cc(C(c3nnnn3C(C)(C)C)N3CCc4ccccc43)c(=O)[nH]c2cc1OC (stereo not drawn),-8.0%,-8.4%,-12.6,20.6µM*,-25.8%,-34.7%
